Where “and” joins values, the source holds several entries; their conditions need not be identical. Identical values can stand only once. This is part of a sample that, as a whole, favours compounds with a hit. Of some 83,000 tested, about 20% had one in any assay.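 Results are percent growth after 48 hours of single-concentration exposure. 100 means growth as in untreated cells, lower positive values show inhibition; negative values down to -100 show cell death.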
Columns and labels:
Test in all cases: NCI-60 one-dose screen, 48 h (100 = growth as untreated, 0 = no growth, -100 = all killed); active means growth percent below 10; inactive means the rest
NCI-H23 lung = test system: NCI-H23 lung
NCI-H226 lung = test system: NCI-H226 lung
NCI-H322M lung = details: 10 µM unless noted
HOP-62 NSCLC = details: 10 µM unless noted
NCI-H460 lung = test system: NCI-H460 lung
HOP-92 NSCLC = details: 10 µM unless noted
NCI-H522 lung = test system: NCI-H522 lung
A549/ATCC NSCLC = test system: A549/ATCC NSCLC
786-0 renal = test system: 786-0 renal
COLO 205 colon = test system: COLO 205 colon
DU-145 prostate = test system: DU-145 prostate
K-562 leukemia = test system: K-562 leukemia
MALME-3M melanoma = test system: MALME-3M melanoma
MDA-MB-231 breast = test system: MDA-MB-231 breast
RXF 393 renal = test system: RXF 393 renal
SF-268 CNS = test system: SF-268 CNS
SF-295 CNS = test system: SF-295 CNS
SF-539 CNS = test system: SF-539 CNS
UACC-257 melanoma = test system: UACC-257 melanoma
M14 melanoma = test system: M14 melanoma

Measured: growth

N/C(=N\N=C\c1ccc2c(c1)OCO2)N/N=C\c1ccc2c(c1)OCO2
inactive: NCI-H23 lung; 10 µM unless noted 109% and 89% | NCI-H226 lung; 10 µM unless noted 106% and 108% | NCI-H322M lung 108% and 101% | HOP-62 NSCLC 115% and 101% | NCI-H460 lung; 10 µM unless noted 104% and 69.4% | HOP-92 NSCLC 99.8% | NCI-H522 lung; 10 µM unless noted 119% and 108% | A549/ATCC NSCLC; 10 µM unless noted 107% and 108% | 786-0 renal; 10 µM unless noted 103% and 88.6% | COLO 205 colon; 10 µM unless noted 108% and 94.5% | DU-145 prostate; 10 µM unless noted 110% and 83.9% | K-562 leukemia; 10 µM unless noted 90.1% | MALME-3M melanoma; 10 µM unless noted 92.7% | MDA-MB-231 breast; 10 µM unless noted 107% and 90.4% | RXF 393 renal; 10 µM unless noted 110% | SF-268 CNS; 10 µM unless noted 101% and 76.2% | SF-295 CNS; 10 µM unless noted 114% and 121% | SF-539 CNS; 10 µM unless noted 109% and 113% | UACC-257 melanoma; 10 µM unless noted 110% and 97% | M14 melanoma; 10 µM unless noted 100% and 59.7%

CNC(=O)c1cc(Oc2ccc(CC(=O)Nc3cc(C(C)(C)C)nn3C)cc2)ccn1
inactive: NCI-H23 lung; 1 µM 50% | NCI-H23 lung; 10 µM 49% | NCI-H23 lung; 30 µM 48.9% | NCI-H226 lung; 10 µM 61.6% | NCI-H226 lung; 30 µM 49.4% | NCI-H460 lung; 1 µM 79.4% | NCI-H460 lung; 10 µM 66.7% | NCI-H460 lung; 30 µM 80.7% | NCI-H522 lung; 1 µM 74.3% | NCI-H522 lung; 10 µM 54.9% | NCI-H522 lung; 30 µM 71.7% | A549/ATCC NSCLC; 1 µM 71.2% | A549/ATCC NSCLC; 10 µM 67.2% | A549/ATCC NSCLC; 30 µM 80.8% | 786-0 renal; 1 µM 90.7% | 786-0 renal; 10 µM 100% | 786-0 renal; 30 µM 93.8% | COLO 205 colon; 10 µM 77.1% | COLO 205 colon; 30 µM 91.2% | DU-145 prostate; 1 µM 91.6% | DU-145 prostate; 10 µM 76.3% | DU-145 prostate; 30 µM 103% | K-562 leukemia; 1 µM 41.9% | K-562 leukemia; 10 µM 33.9% | K-562 leukemia; 30 µM 28.3% | MALME-3M melanoma; 1 µM 60.5% | MALME-3M melanoma; 10 µM 61.4% | MALME-3M melanoma; 30 µM 66% | MDA-MB-231 breast; 1 µM 78.6% | MDA-MB-231 breast; 10 µM 69.1% | MDA-MB-231 breast; 30 µM 71.9% | RXF 393 renal; 1 µM 98.3% | RXF 393 renal; 10 µM 79.9% | SF-268 CNS; 1 µM 86.9% | SF-268 CNS; 10 µM 70.9% | SF-268 CNS; 30 µM 98.7% | SF-295 CNS; 1 µM 58.1% | SF-295 CNS; 10 µM 37.1% | SF-295 CNS; 30 µM 33.9% | SF-539 CNS; 1 µM 67.1% | SF-539 CNS; 10 µM 66.7% | SF-539 CNS; 30 µM 69.2% | UACC-257 melanoma; 1 µM 60.5% | UACC-257 melanoma; 10 µM 55.7% | UACC-257 melanoma; 30 µM 47.7% | M14 melanoma; 1 µM 96.5% | M14 melanoma; 10 µM 88%

Clc1ccc(SSc2ccc(Cl)cc2)cc1
inactive: NCI-H23 lung; 10 µM unless noted 94.1% and 85.5% | NCI-H226 lung; 10 µM unless noted 104% and 79.5% | NCI-H322M lung 95.6% and 108% | HOP-62 NSCLC 102% and 98% | NCI-H460 lung; 10 µM unless noted 98.1% and 79.5% | HOP-92 NSCLC 76% and 74.2% | NCI-H522 lung; 10 µM unless noted 87.9% and 81.8% | A549/ATCC NSCLC; 10 µM unless noted 95.9% and 46.9% | 786-0 renal; 10 µM unless noted 96.5% and 66.8% | COLO 205 colon; 10 µM unless noted 99.6% and 113% | DU-145 prostate; 10 µM unless noted 103% and 109% | K-562 leukemia; 10 µM unless noted 100% | MALME-3M melanoma; 10 µM unless noted 95% and 119% | MDA-MB-231 breast; 10 µM unless noted 107% and 62.2% | RXF 393 renal; 10 µM unless noted 96.1% and 86% | SF-268 CNS; 10 µM unless noted 94.4% and 72.4% | SF-295 CNS; 10 µM unless noted 103% and 93.8% | SF-539 CNS; 10 µM unless noted 99.5% and 88.7% | UACC-257 melanoma; 10 µM unless noted 91.5% and 98.3% | M14 melanoma; 10 µM unless noted 93.6% and 94.1%

Reference: PubChem BioAssay (NCI)
